# Measurements from PubChem BioAssay (NCATS).
# Inconclusive results are not listed. Entries that show only a call come without a potency. A number with no mark means an inactive call. Active and inactive are the calls of the source. Calls come from the whole dose curve; as a rule, active = well fitted inhibition curve with a large enough effect; inconclusive = small, poorly fitted or top-dose-only effect; inactive = flat fitted curve, though single readings scatter.
# What was measured:
# [1] = qHTS profiling for inhibitors of Plasmodium falciparum proliferation (AID 504749); note: nearly all actives have a fitted effect of over 60% in size; note: potency is the fitted concentration of half-maximal effect; details: P. falciparum in erythrocytes, SYBR Green DNA, 72 h
# Procedure, shortened: (§1)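 Parasite proliferation within erythrocytes, 72 h exposure. Endpoint: SYBR Green I fluorescence after overnight lysis at room temperature. Controls: 0.29 uM artemisinin, DMSO.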
# 3D7 = assay: as above; details: P. falciparum in erythrocytes, SYBR Green DNA, 72 h; series mostly up to 28.7 µM
# Procedure, shortened: as §1
# 7G8 = assay: as above; details: P. falciparum in erythrocytes, SYBR Green DNA, 72 h; series mostly up to 28.7 µM
# Procedure, shortened: as §1
# AA1029 = assay: as above; details: P. falciparum in erythrocytes, SYBR Green DNA, 72 h; series mostly up to 28.7 µM
# Procedure, shortened: as §1
# [2] = molecular target: Phospholipid hydroperoxide glutathione peroxidase GPX4 (Homo sapiens) (UniProt P36969); assay: Primary qHTS Assay for Inhibitors of Recombinant Selenoprotein Glutathione Peroxidase 4 (GPX4) (AID 1845192); details: recombinant GPX4, GR-coupled NADPH fluorescence, 15 min; series mostly up to 50 µM; note: nearly all actives have a fitted effect of over 65% in size
# Procedure, shortened: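 GR-coupled readout: 100 nM GR, 1 mM GSH, 0.5 mM NADPH; NADPH fluorescence (ex 340/em 450 nm) read at t=0 and after 15 min RT. GPX4 200 nM, preincubated 30 min with compound; substrate 0.5 mM CHP.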
# [3] = at 28.7 µM (top of the series), parasite line A
# [4] = at 28.7 µM (top of the series), parasite line B
# Chain of Phospholipid hydroperoxide glutathione peroxidase GPX4 (Homo sapiens) (P36969 whole entry, looked up): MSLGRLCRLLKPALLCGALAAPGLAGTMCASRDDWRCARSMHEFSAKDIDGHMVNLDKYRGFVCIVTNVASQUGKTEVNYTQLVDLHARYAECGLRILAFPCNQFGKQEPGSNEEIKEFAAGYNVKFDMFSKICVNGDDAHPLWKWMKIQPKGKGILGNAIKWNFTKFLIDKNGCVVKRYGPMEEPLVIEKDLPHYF
compound,measurement,setting,value
O=C(O)c1ccccc1OP(=O)(O)O,"activity, negative = inhibition",[1]; [3],4.92%
same,"activity, negative = inhibition",[1]; [4],6.75%
same,Potency,3D7,inactive
same,Potency,7G8,inactive
same,Potency,AA1029,inactive
CN1CCN(C(=O)C2CCCCC2)CC1,"activity, negative = inhibition",[1]; [3],0.439%
same,"activity, negative = inhibition",[1]; [4],-13.4%
same,Potency,3D7,inactive
same,Potency,7G8,inactive
same,Potency,AA1029,inactive
CN1C(C)(C)CCCC1(C)C,"activity, negative = inhibition",[1]; [3],8.89%
same,"activity, negative = inhibition",[1]; [4],5.87%
same,Potency,3D7,inactive
same,Potency,7G8,inactive
same,Potency,AA1029,inactive
Nc1ncnc2c1ncn2[C@@H]1O[C@H](COP(=O)(O)O)[C@@H](O)[C@H]1O,"activity, negative = inhibition",[1]; [3],-10.7%
same,"activity, negative = inhibition",[1]; [4],4.33%
same,Potency,3D7,inactive
same,Potency,7G8,inactive
same,Potency,AA1029,inactive
NNC(=O)CP(=O)(c1ccccc1)c1ccccc1,"activity, negative = inhibition",[1]; [3],8.38%
same,"activity, negative = inhibition",[1]; [4],6.41%
same,Potency,3D7,inactive
same,Potency,7G8,inactive
same,Potency,AA1029,inactive
CCCCCC(N)=O,"activity, negative = inhibition",[1]; [3],6.64%
same,"activity, negative = inhibition",[1]; [4],8.74%
same,Potency,3D7,inactive
same,Potency,7G8,inactive
same,Potency,AA1029,inactive
O=C(O)Cn1c(C(=O)Nc2nc(-c3ccccc3Cl)cs2)cc2ccccc21,"activity, negative = inhibition",[1]; [3],10.1%
same,"activity, negative = inhibition",[1]; [4],5.81%
same,Potency,3D7,inactive
same,Potency,7G8,inactive
same,Potency,AA1029,inactive
CC(N)CCCC(C)(C)O (centres undefined),"activity, negative = inhibition",[1]; [3],12.5%
same,"activity, negative = inhibition",[1]; [4],-7.47%
same,Potency,3D7,inactive
same,Potency,7G8,inactive
same,Potency,AA1029,inactive
CCN(CC)CC1CCCCN1CC(=O)N1c2ccccc2C(=O)Nc2cccnc21 (centres undefined),"activity, negative = inhibition",[1]; [3],6.16%
same,"activity, negative = inhibition",[1]; [4],1.05%
same,Potency,3D7,inactive
same,Potency,7G8,inactive
same,Potency,AA1029,inactive
Cc1cc(NC(=O)C2=C(O)c3ccccc3S(=O)(=O)N2C)no1,"activity, negative = inhibition",[1]; [3],12.7%
same,"activity, negative = inhibition",[1]; [4],-1.12%
same,Potency,3D7,inactive
same,Potency,7G8,inactive
same,Potency,AA1029,inactive
Cc1ccc(S(=O)(=O)NC(=O)NC2CCCCCCC2)cc1,"activity, negative = inhibition",[1]; [3],11.2%
same,"activity, negative = inhibition",[1]; [4],10.7%
same,Potency,3D7,inactive
same,Potency,7G8,inactive
same,Potency,AA1029,inactive
O=C(O)Cc1ccc(CCNS(=O)(=O)c2ccc(Cl)cc2)cc1,"activity, negative = inhibition",[1]; [3],5.99%
same,"activity, negative = inhibition",[1]; [4],-5.95%
same,Potency,3D7,inactive
same,Potency,7G8,inactive
same,Potency,AA1029,inactive
CC(=O)Nc1cccc(O)c1,"activity, negative = inhibition",[1]; [3],7.02%
same,"activity, negative = inhibition",[1]; [4],9.95%
same,Potency,3D7,inactive
same,Potency,7G8,inactive
same,Potency,AA1029,inactive
O=c1[nH]cnc2nc[nH]c12,"activity, negative = inhibition",[1]; [3],-7.68%
same,"activity, negative = inhibition",[1]; [4],15.5%
same,Potency,3D7,inactive
same,Potency,7G8,inactive
same,Potency,AA1029,inactive
NNc1nnc(NN)c2ccccc12,"activity, negative = inhibition",[1]; [3],11.4%
same,"activity, negative = inhibition",[1]; [4],18.1%
same,Potency,3D7,inactive
same,Potency,7G8,inactive
same,Potency,AA1029,inactive
O=C1c2cccc(O)c2C(=O)c2c(O)cccc21,Potency,[2],inactive
same,"activity, negative = inhibition",[1]; [3],-0.153%
same,"activity, negative = inhibition",[1]; [4],3.79%
same,Potency,3D7,inactive
same,Potency,AA1029,inactive
NS(=O)(=O)c1ccc(NC(=O)CCC(=O)O)cc1,"activity, negative = inhibition",[1]; [3],0.494%
same,"activity, negative = inhibition",[1]; [4],7.64%
same,Potency,3D7,inactive
same,Potency,7G8,inactive
same,Potency,AA1029,inactive
Cc1ccc(S(=O)(=O)NC(=O)NC2CCCCC2)cc1,"activity, negative = inhibition",[1]; [3],-9.84%
same,"activity, negative = inhibition",[1]; [4],5.26%
same,Potency,3D7,inactive
same,Potency,7G8,inactive
same,Potency,AA1029,inactive
COc1ccc(Cc2cnc(N)nc2N)cc1OC,Potency,[1]; parasite line A,3.55 µM (active)
same,Potency,[1]; parasite line B,8.91 µM (active)
same,Potency,3D7,7.08 µM (active)
same,Potency,7G8,inactive
same,Potency,AA1029,inactive
OC(CCN1CCCC1)(c1ccccc1)C1CCCCC1 (centres undefined),Potency,[2],inactive
Cc1ncc(CO)c(CN)c1O,"activity, negative = inhibition",[1]; [3],7.32%
same,"activity, negative = inhibition",[1]; [4],18.3%
same,Potency,3D7,inactive
same,Potency,7G8,inactive
same,Potency,AA1029,inactive
O=C(O)c1ccc[n+]([O-])c1,"activity, negative = inhibition",[1]; [3],-4.83%
same,"activity, negative = inhibition",[1]; [4],10.2%
same,Potency,3D7,inactive
same,Potency,7G8,inactive
same,Potency,AA1029,inactive
Cn1c(=O)c2c(ncn2CCO)n(C)c1=O,"activity, negative = inhibition",[1]; [3],2.6%
same,"activity, negative = inhibition",[1]; [4],-3.88%
same,Potency,3D7,inactive
same,Potency,7G8,inactive
same,Potency,AA1029,inactive
O=C(NCN1CCOCC1)c1cnccn1,"activity, negative = inhibition",[1]; [3],-8.14%
same,"activity, negative = inhibition",[1]; [4],11.7%
same,Potency,3D7,inactive
same,Potency,7G8,inactive
same,Potency,AA1029,inactive
CCN(CC)CCc1nc(-c2ccccc2)no1,"activity, negative = inhibition","[1]; at 12.8 µM (top of the series), parasite line A",-7.93%
same,"activity, negative = inhibition","[1]; at 12.8 µM (top of the series), parasite line B",-5.26%
same,Potency,3D7,inactive
same,Potency,7G8,inactive
same,Potency,AA1029,inactive
COc1cc(O)cc(O)c1,"activity, negative = inhibition",[1]; [3],4.63%
same,"activity, negative = inhibition",[1]; [4],-8.81%
same,Potency,3D7,inactive
same,Potency,7G8,inactive
same,Potency,AA1029,inactive
C/C(=C(\CCO)SS/C(CCO)=C(\C)N(C=O)Cc1cnc(C)nc1N)N(C=O)Cc1cnc(C)nc1N,Potency,[2],inactive
Cc1c(C(=O)NCCO)[n+](=O)c2ccccc2n1[O-],"activity, negative = inhibition",[1]; [3],8.49%
same,"activity, negative = inhibition",[1]; [4],-1.36%
same,Potency,3D7,inactive
same,Potency,7G8,inactive
same,Potency,AA1029,inactive
CCCOC(=O)c1ccc(N)cc1,"activity, negative = inhibition",[1]; [3],-0.392%
same,"activity, negative = inhibition",[1]; [4],6.95%
same,Potency,3D7,inactive
same,Potency,7G8,inactive
same,Potency,AA1029,inactive
Cc1c(Cn2ccnc2)c2ccccc2n1CCC(=O)O,"activity, negative = inhibition",[1]; [3],14.7%
same,"activity, negative = inhibition",[1]; [4],0.623%
same,Potency,3D7,inactive
same,Potency,7G8,inactive
same,Potency,AA1029,inactive
Cc1cc(-n2nc3ccc(Cl)cc3n2)c(O)c(C(C)(C)C)c1,Potency,3D7,inactive
same,Potency,7G8,inactive
Cc1cccc(C(=O)O)c1O,"activity, negative = inhibition",[1]; [3],14.5%
same,"activity, negative = inhibition",[1]; [4],2.46%
same,Potency,3D7,inactive
same,Potency,7G8,inactive
same,Potency,AA1029,inactive
